# Laboratory results as given in PubChem BioAssay (EPA / NIEHS).
# The source holds several records for some structures; these can differ, active in one and inactive in another. Active and inactive are the calls of the source. How the source made its calls: active means hit-call score of the fitted dose curve at least 0.9, where 1 is the maximum; inactive means score below 0.9.
# Experiment: CCTE_Shafer_MEA_dev_mutual_information_norm: CCTE's Neural Network Formation Assay for Mutual Information Normalization, Shafer Lab (AID 2284091);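 on AC50: potency is for a decrease in mutual information relative to DMSO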
# Protocol: CCTE_Shafer_MEA_dev assay is conducted using Axion Biosystems 48 well microelectrode array (MEA) plates and Maestro recording system. Each well of the MEA plate contains a grid of 16 microelectrodes embedded in the culture surface. Electrically active cells, such as neurons, can be cultured over the electrodes, and electrical activity in these cells can be recorded extracellularly. The spontaneous firing of neurons is captured from each electrode on a microsecond timescale providing both temporally and spatially precise data. […] The CCTE_Shafer_MEA_dev assay uses primary cultures of rat cortical neurons. Recordings are made on days post-plating 5, 7, 9 and 12. As these cultures mature over time, neural networks develop functional activity and form cohesive networks in which electrical activity can be highly coordinated. CCTE_Shafer_MEA_dev_mutual_information_norm is 1 of 19 assay components of the CCTE_Shafer_MEA_dev assay. It is a measure of shared information between electrodes during a recording in a microelectrode array (MEA) using Axion Biosystems Maestro 768 channel amplifier with the AxIS adaptive spike detector. To collapse across multiple recordings made on days post-plating 5, 7, 9 and 12, the trapezoidal area-under-the-curve of the component is calculated.Data from the assay component CCTE_Shafer_MEA_dev_mutual_information_norm was analyzed into 1 assay endpoint. This assay endpoint, CCTE_Shafer_MEA_dev_mutual_information_norm, was analyzed in the negative analysis fitting direction relative to DMSO as the negative control and baseline of activity. Using a type of functional reporter, gain or loss-of-signal activity can be used to understand electrical activity.
# On the day prior to culture, each well was coated thoroughly with 150 uL of 0.05% polyethyleneimine (PEI, Sigma Cat P3143) in 50 mM HEPES (Sigma Cat H7523) at a pH of 8. The plate was incubated at 37C for one hour. PEI was rinsed out with 500 uL of sterile water three times. Plates were stored at 4C until the day of culture. This culture was plated at a seeding density of 1.5 x 10^5 cells/well on a 48-well MEA plate, prepared as described above. Cells were administered via a 25 uL media/laminin ([…]; Sigma Cat L2020-1MG) drop directly onto the microelectrode array, as adding the cells with the laminin results in better attachment than pre-coating with laminin. After 2 hours, an additional 475 uL of cortical media was added and the cells returned to the incubator. Exposure starts at day 0 of plating and is continued over twelve days of network development until the experiment is terminated. Cells are fed with fresh medium on DIV 5 and 9, following the recordings on those days. The entire volume of media in the well is exchanged and any vehicle or compound treatment is renewed. Complete details are found in OP-NHEERL/ISTD/SBB/TJS/2015-03-r0 (available on request, email shafer.tim@epa.gov). Measurement of the electrical activity is non-invasive, and recordings can be made from the same plate over multiple different days of the culture. In cortical neurons, this allows for the measurement of extracellular action potentials over the period during which networks form in the MEA plate.
SMILES,outcome,AC50
CN(CCO)S(=O)(=O)C(F)(F)C(F)(F)C(F)(F)C(F)(F)C(F)(F)C(F)(F)C(F)(F)C(F)(F)F,inactive,
O=C(F)C(F)(F)C(F)(F)C(F)(F)C(=O)F,inactive,
O=C(O)CCC(F)(F)C(F)(F)C(F)(F)C(F)(F)C(F)(F)F,inactive,
O=C(F)C(F)(F)C(F)(F)C(F)(F)C(F)F,inactive,
CC(C)c1c(C(=O)Nc2ccccc2)c(-c2ccccc2)c(-c2ccc(F)cc2)n1CC[C@@H](O)C[C@@H](O)CC(=O)O,,0.00793 µM (active)
O=C(CCCN1CCC(O)(c2ccc(Cl)cc2)CC1)c1ccc(F)cc1,,0.163 µM (active)
O=C(OC(=O)C(F)(F)C(F)(F)F)C(F)(F)C(F)(F)F,inactive,
C=CC(F)(F)C(F)(F)C(F)(F)C(F)(F)F,inactive,
COC(=O)C(F)(F)C(F)(F)C(F)(F)F,inactive,
O=C(CC(=O)C(F)(F)C(F)(F)C(F)(F)F)c1cccs1,inactive,
OCC(F)(F)C(F)(F)C(F)(F)C(F)(F)C(F)(F)C(F)(F)C(F)(F)C(F)(F)C(F)(F)C(F)(F)C(F)(F)F,inactive,4.61 µM (active)
FCOC(C(F)(F)F)C(F)(F)F,inactive,
NC(C(F)(F)F)C(F)(F)F,inactive,
O=C(C=C(O)C(F)(F)F)C(F)(F)F,inactive,
O=P(O)(O)CCC(F)(F)C(F)(F)C(F)(F)C(F)(F)C(F)(F)C(F)(F)C(F)(F)C(F)(F)F,,4.31 µM (active)
CC(=O)Nc1ccc(O)cc1,inactive,
O=P(O)(O)CCC(F)(F)C(F)(F)C(F)(F)C(F)(F)C(F)(F)C(F)(F)F,inactive,
O=CC(F)(F)C(F)(F)C(F)(F)F,inactive,
CN(Cc1cnc2nc(N)nc(N)c2n1)c1ccc(C(=O)N[C@@H](CCC(=O)O)C(=O)O)cc1,,0.0191 µM (active)
FC(F)=C(F)C(F)(F)C(F)(F)C(F)(F)C(F)F,inactive,
O=C(O)C(F)(F)OC(F)(F)C(F)(F)OC(F)(F)C(F)(F)OC(F)(F)C(F)(F)C(F)(F)C(F)(F)F,inactive,
Nc1ccn([C@@H]2O[C@H](CO)[C@@H](O)C2O)c(=O)n1 (some centres not stated),,0.0744 µM (active)
O=C1NS(=O)(=O)c2ccccc21,inactive,
O=CC(F)(F)C(F)(F)C(F)(F)C(F)F,inactive,
COC(=O)C(F)(F)C(F)(F)C(F)(F)C(F)(F)C(F)(F)F,inactive,
CN(C)CCOC(c1ccccc1)c1ccccc1,inactive,
